The structures appear in SMILES notation. Results filed as inconclusive are left out. Activity calls are given as the source filed them. The calls were made as follows, unless noted: active = hit-call score of the fitted dose curve at least 0.9, where 1 is the maximum; inactive = score below 0.9.

Sequence of Cellular tumor antigen p53 (Homo sapiens) (P04637 whole entry, looked up): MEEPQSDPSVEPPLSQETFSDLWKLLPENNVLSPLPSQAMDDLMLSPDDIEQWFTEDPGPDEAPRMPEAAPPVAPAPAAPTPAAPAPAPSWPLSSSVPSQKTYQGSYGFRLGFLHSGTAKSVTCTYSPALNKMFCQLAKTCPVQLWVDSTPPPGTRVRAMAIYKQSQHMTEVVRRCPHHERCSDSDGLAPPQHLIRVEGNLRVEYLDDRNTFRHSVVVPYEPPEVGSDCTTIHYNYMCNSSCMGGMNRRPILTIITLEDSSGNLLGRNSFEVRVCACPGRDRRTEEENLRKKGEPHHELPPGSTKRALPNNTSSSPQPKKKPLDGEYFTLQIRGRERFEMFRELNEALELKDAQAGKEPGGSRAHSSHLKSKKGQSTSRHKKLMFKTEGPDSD

Test system in one assay: not listed separately
Briefly: ATG_Oct_MLP_CIS: Attagene CIS-FACTORIAL HepG2 Assay for human Octamer-Binding Transcription Factor (Oct) (AID 2282993). The conditions noted are these: HepG2 Attagene cis-factorial Oct reporter, mRNA; actives raise or lower the signal. The gist of the method:
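Transfected HepG2 cells, 24 h treatment. Reporter mRNA quantified by RT-PCR–capillary electrophoresis; bidirectional fitting against DMSO.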
Turning to `O=C(O)c1cc(Cl)cc([N+](=O)[O-])c1Cl`, the result was inactive.

For the compound `CCCCCCCCCCOC(C)=O`, the compound was classed as inactive.

Take `Cc1ccc2c(c1)C(=O)c1ccccc1C2=O`: the call was inactive.

Turning to `CCC(C)OC(=O)c1ccc(O)cc1` (stereo unspecified), the call was inactive.

Consider `CCN(CCO)c1cccc(C)c1`, for which the compound was called inactive.

As a reminder, the AC50 is the concentration giving half of the maximal activity seen. On to `Nc1ccc(N=Nc2ccccc2)c(N)n1`, for which the AC50 is 69.7 µM (active).

For `CC(C)(C)c1ccc(OC(=O)c2ccccc2O)cc1`, the compound was classed as inactive.

Consider `COC(=O)/C=C\C(=O)O`, for which the outcome was inactive.

`CC(=O)OCCC1CCCCC1`: the call was inactive.

On to `O=C(O)c1ccccc1Nc1cccc(C(F)(F)F)c1`, for which the result was inactive.

For the compound `O=C1OC(=O)c2cc(Oc3ccc4c(c3)C(=O)OC4=O)ccc21`, the call was inactive.

Regarding `O=C(Nc1cccc(C(F)(F)F)c1)c1cc(Br)cc(Br)c1O`, the half-maximal activity concentration (AC50) is 2.95 µM (active).

With `COc1cc(C)ccc1C(C)C`, the compound was classed as inactive.

For the compound `CCCCCCCCCCc1ccccc1`, the concentration at half-maximal activity (AC50) was 53.6 µM (active).

As for `FC(F)(F)C(=NOCC1OCCO1)c1ccc(Cl)cc1`, the compound was called inactive.

For `O=C(Oc1ccccc1)c1ccc2ccccc2c1O`, the AC50 is 49 µM (active).

In the case of `O=C1C=CC(=O)O1`, the result was inactive.

`O=C1c2ccccc2C(=O)C1c1nc2ccccc2c(Br)c1O`: the compound was called inactive.

In the case of `O=c1[nH]nc(-c2ccc([N+](=O)[O-])o2)o1`, the outcome was inactive.

Consider `CC=CCO`, for which the compound was classed as inactive.

Consider `CC(C)=CCC[C@H](C)CCO`, for which the outcome was inactive.

With `Cc1cc(C)c(C(=O)O)c(C)c1`, the result was inactive.

As for `CCCCCCCC(C)=O`, the compound was classed as inactive.

For `c1ccc(CCCc2ccncc2)cc1`, the result was inactive.

As to `CC=C1CC2C=CC1C2` (stereo unspecified), the compound was classed as inactive.

On to `Cc1cc(O)c(Cl)c(C)c1Cl`, for which the compound was called inactive.

Consider `C=CC(=O)OCCC(=O)O`, for which the compound was classed as inactive.

For the compound `OC1CCCCCCCCCCC1`, the call was inactive.

Turning to `CC(C)=CC1CC(C)CCO1` (stereo unspecified), the outcome was inactive.

With `CCOCC(=O)O`, the compound was called inactive.

Turning to `CC1(C)S[C@@H]2[C@H](NC(=O)COc3ccccc3)C(=O)N2[C@H]1C(=O)O`, the result was inactive.

Consider `CC(=O)NS(=O)(=O)c1ccc(N)cc1`, for which the outcome was inactive.

Take `CCCOCCOCCOCCO`: the call was inactive.

As for `C=C1C2CCC(C2)C1(C)C` (stereo unspecified), the compound was called inactive.

For the compound `C=CC(C)(CCC=C(C)C)OC(=O)C(C)C` (stereo unspecified), the call was inactive.

Regarding `CCCCCCCCCCCCCOP(=O)(O)O`, the result was inactive.

Consider `O=S(=O)(O)c1ccccc1C=Cc1ccc(-c2ccc(C=Cc3ccccc3S(=O)(=O)O)cc2)cc1`, for which the compound was called inactive.

Take `Cc1cc(C)c(C)cc1C`: the outcome was inactive.

As to `CC(=O)C=CC1C(C)=CCC(C)C1(C)C` (stereo unspecified), the result was inactive.

As to `NCCCN1CCN(CCCN)CC1`, the compound was classed as inactive.

Another assay has as its target Cellular tumor antigen p53 (Homo sapiens) (UniProt P04637). The assay can be described thus: ATG_p53_CIS: Attagene CIS-FACTORIAL HepG2 Assay for human p53 Transcription Factor (AID 2282994). The settings on record: HepG2 p53 cis-element reporter, Attagene mRNA; actives raise or lower the signal. Summed up:
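Read-out: reporter mRNA by RT-PCR plus capillary electrophoresis with fluorescence detection. Human HepG2 liver cells carried transfected multi-reporter cis-element constructs, dosed 24 h. Gain or loss of signal fitted bidirectionally against DMSO control.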
`O=C(O)c1cc(Cl)cc([N+](=O)[O-])c1Cl`: the compound was classed as inactive.

In the case of `CCCCCCCCCCOC(C)=O`, the call was inactive.

For the compound `Cc1ccc2c(c1)C(=O)c1ccccc1C2=O`, the compound was called inactive.

On to `CCC(C)OC(=O)c1ccc(O)cc1` (stereo unspecified), for which the result was inactive.

Regarding `CCN(CCO)c1cccc(C)c1`, the result was inactive.

Take `Nc1ccc(N=Nc2ccccc2)c(N)n1`: the compound was called inactive.

On to `CC(C)(C)c1ccc(OC(=O)c2ccccc2O)cc1`, for which the call was inactive.

Take `COC(=O)/C=C\C(=O)O`: the compound was called inactive.

Regarding `CC(=O)OCCC1CCCCC1`, the compound was classed as inactive.

On to `O=C(O)c1ccccc1Nc1cccc(C(F)(F)F)c1`, for which the call was inactive.

For `O=C1OC(=O)c2cc(Oc3ccc4c(c3)C(=O)OC4=O)ccc21`, the result was inactive.

On to `O=C(Nc1cccc(C(F)(F)F)c1)c1cc(Br)cc(Br)c1O`, for which the concentration at half-maximal activity (AC50) is 147 µM (active).

Regarding `COc1cc(C)ccc1C(C)C`, the compound was called inactive.

Regarding `CCCCCCCCCCc1ccccc1`, the compound was called inactive.

With `FC(F)(F)C(=NOCC1OCCO1)c1ccc(Cl)cc1`, the result was inactive.

Consider `O=C(Oc1ccccc1)c1ccc2ccccc2c1O`, for which the outcome was inactive.

For `O=C1C=CC(=O)O1`, the compound was classed as inactive.

For `O=C1c2ccccc2C(=O)C1c1nc2ccccc2c(Br)c1O`, the outcome was inactive.

Consider `O=c1[nH]nc(-c2ccc([N+](=O)[O-])o2)o1`, for which the call was inactive.

`CC=CCO`: the compound was classed as inactive.

For the compound `CC(C)=CCC[C@H](C)CCO`, the outcome was inactive.

As for `Cc1cc(C)c(C(=O)O)c(C)c1`, the call was inactive.

For the compound `CCCCCCCC(C)=O`, the call was inactive.

On to `c1ccc(CCCc2ccncc2)cc1`, for which the result was inactive.

`CC=C1CC2C=CC1C2` (stereo unspecified): the compound was classed as inactive.

For the compound `Cc1cc(O)c(Cl)c(C)c1Cl`, the outcome was inactive.

For `C=CC(=O)OCCC(=O)O`, the compound was called inactive.

For `OC1CCCCCCCCCCC1`, the compound was called inactive.

Turning to `CC(C)=CC1CC(C)CCO1` (stereo unspecified), the result was inactive.

Take `CCOCC(=O)O`: the compound was called inactive.

For the compound `CC1(C)S[C@@H]2[C@H](NC(=O)COc3ccccc3)C(=O)N2[C@H]1C(=O)O`, the result was inactive.

As for `CC(=O)NS(=O)(=O)c1ccc(N)cc1`, the outcome was inactive.

In the case of `CCCOCCOCCOCCO`, the compound was classed as inactive.

As for `C=C1C2CCC(C2)C1(C)C` (stereo unspecified), the outcome was inactive.

Take `C=CC(C)(CCC=C(C)C)OC(=O)C(C)C` (stereo unspecified): the compound was classed as inactive.

As for `CCCCCCCCCCCCCOP(=O)(O)O`, the compound was called inactive.

For the compound `O=S(=O)(O)c1ccccc1C=Cc1ccc(-c2ccc(C=Cc3ccccc3S(=O)(=O)O)cc2)cc1`, the compound was called inactive.

As to `Cc1cc(C)c(C)cc1C`, the compound was classed as inactive.

As to `CC(=O)C=CC1C(C)=CCC(C)C1(C)C` (stereo unspecified), the result was inactive.

As for `NCCCN1CCN(CCCN)CC1`, the compound was classed as inactive.

For another assay, the target named is human Peroxisome Proliferator-activated Receptor alpha (PPARa), PPARA (gene 5465) (UniProt Q07869). Briefly: ATG_PPARa_TRANS: Attagene TRANS-FACTORIAL HepG2 Assay for human Peroxisome Proliferator-activated Receptor alpha (PPARa) (AID 2283001; active = hit-call score of the fitted dose curve at least 0.9, where 1 is the maximum;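 as to AC50: potency for gain of reporter signal over DMSO so agonist or activator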).
Sequence of human Peroxisome Proliferator-activated Receptor alpha (PPARa), PPARA (gene 5465) (Q07869 whole entry, looked up): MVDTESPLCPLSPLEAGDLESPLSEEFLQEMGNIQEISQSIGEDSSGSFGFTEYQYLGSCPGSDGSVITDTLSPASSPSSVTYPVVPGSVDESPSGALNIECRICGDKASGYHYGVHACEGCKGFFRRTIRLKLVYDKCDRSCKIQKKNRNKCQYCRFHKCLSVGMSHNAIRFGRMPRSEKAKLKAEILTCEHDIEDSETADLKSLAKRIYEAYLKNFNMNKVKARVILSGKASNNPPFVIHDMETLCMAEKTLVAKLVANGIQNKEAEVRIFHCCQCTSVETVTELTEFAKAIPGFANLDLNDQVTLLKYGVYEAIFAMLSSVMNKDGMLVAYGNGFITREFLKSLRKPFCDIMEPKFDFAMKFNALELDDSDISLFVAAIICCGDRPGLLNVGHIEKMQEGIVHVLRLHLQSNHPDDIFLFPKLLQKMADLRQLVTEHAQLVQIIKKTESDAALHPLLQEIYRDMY
Details: not given
Summed up: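 Cells (HepG2) are transfected with multiple reporter transcription units, exposed to chemical for 24 h, then total RNA is reverse-transcribed and amplified. Labelled products are quantified by capillary electrophoresis; induction is referenced to DMSO.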
Turning to `O=C(O)c1cc(Cl)cc([N+](=O)[O-])c1Cl`, the call was inactive.

Turning to `CCCCCCCCCCOC(C)=O`, the compound was called inactive.

Consider `Nc1ccc(N=Nc2ccccc2)c(N)n1`, for which the AC50 is 44.6 µM (active).

For `CC(C)(C)c1ccc(OC(=O)c2ccccc2O)cc1`, the call was inactive.

For the compound `COC(=O)/C=C\C(=O)O`, the result was inactive.

Take `O=C(O)c1ccccc1Nc1cccc(C(F)(F)F)c1`: the AC50 is 13.9 µM (active).

On to `O=C1OC(=O)c2cc(Oc3ccc4c(c3)C(=O)OC4=O)ccc21`, for which the call was inactive.

On to `COc1cc(C)ccc1C(C)C`, for which the result was inactive.

For `FC(F)(F)C(=NOCC1OCCO1)c1ccc(Cl)cc1`, the result was inactive.

Regarding `O=C1C=CC(=O)O1`, the compound was called inactive.

With `Cc1cc(C)c(C(=O)O)c(C)c1`, the half-maximal activity concentration (AC50) was 33.7 µM (active).

In the case of `Cc1cc(O)c(Cl)c(C)c1Cl`, the result was inactive.

Regarding `C=CC(=O)OCCC(=O)O`, the outcome was inactive.

Consider `CC(C)=CC1CC(C)CCO1` (stereo unspecified), for which the compound was classed as inactive.

Regarding `CC(=O)NS(=O)(=O)c1ccc(N)cc1`, the call was inactive.

In the case of `O=S(=O)(O)c1ccccc1C=Cc1ccc(-c2ccc(C=Cc3ccccc3S(=O)(=O)O)cc2)cc1`, the call was inactive.

These data come from PubChem BioAssay (EPA / NIEHS).
